Test results taken from PubChem BioAssay.
Records with an inconclusive call do not appear. Activity calls are given as the source filed them. The limit is not given here; nearly all actives have IC50 up to about 30 µM.

assay: growth inhibition of DIPG cells – cell-based, MIPE5.0 library, qHTS (AID 1347068); conditions: SU-DIPG-XXV viability;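 as to IC50: cells exposed to compound for 48 hours before viability readout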

SMILES | IC50 | outcome
COC1CCC(N2C(=O)CNc3ncc(-c4ccc(C(C)(C)O)nc4)nc32)CC1 (stereo unspecified) | 14.8 µM (active) | 
CN1CCN(C2CCC(n3cc(-c4ccc(Oc5ccccc5)cc4)c4c(N)ncnc43)CC2)CC1 (stereo unspecified) | 8.33 µM (active) | 
CN1CCN(C(=O)[C@H]2[C@@H](C(=O)O)[C@H]3CC[C@@H]2O3)CC1 |  | inactive
C[C@@H](OC[C@@]1(c2ccccc2)CC[C@]2(CCC(=O)N2)CN1)c1cc(C(F)(F)F)cc(C(F)(F)F)c1 | 20.9 µM (active) | 
COC(=O)c1ccc([C@H]2c3[nH]c4ccccc4c3C[C@H](C(=O)OC)N2C(=O)CCl)cc1 | 14.8 µM (active) | 
O=C(Nc1nnc(-c2ccco2)o1)c1cc(-c2ccccc2)nc2ccccc12 |  | inactive
O=C([O-])C[O-].[Pt+2] |  | inactive
COc1cccc(-c2c(C)n(Cc3c(F)cccc3C(F)(F)F)c(=O)n(C[C@H](NCCCC(=O)O)c3ccccc3)c2=O)c1F |  | inactive
CNCCCOc1cc(F)c(-c2c(Cl)nc3ncnn3c2N[C@@H](C)C(F)(F)F)c(F)c1 | 0.235 µM (active) | 
COCCNCc1ccc(-c2cc3nccc(Oc4ccc(NC(=S)NC(=O)Cc5ccc(F)cc5)cc4F)c3s2)nc1 | 9.34 µM (active) | 
O=c1c(-c2ccc(O)cc2)coc2c([C@@H]3O[C@H](CO)[C@@H](O)[C@H](O)[C@H]3O)c(O)ccc12 |  | inactive
COc1ccc2c(c1)CC[C@@H](CN(C)CC(=O)O)[C@H]2c1ccccc1 |  | inactive
Cc1ccc(-c2nn(C(C)(C)CNC(=O)c3ccncc3)c3ncnc(N)c23)cc1 | 14.8 µM (active) | 
N[C@@H](CCC(=O)O)C(=O)N[C@@H](Cc1c[nH]c2ccccc12)C(=O)O |  | inactive
Nc1cc(COc2c(Cl)cc(C[C@H](N)C(=O)O)cc2Cl)c2oc(-c3ccccc3)nc2c1 |  | inactive
COc1ccc(S(=O)(=O)N[C@@H](CNc2nc(C)nc(N3CCC(c4ccc5c(n4)NCCC5)CC3)c2C)C(=O)O)cc1 |  | inactive
O=C(Nc1nccs1)C(c1cc(F)ccc1O)N1Cc2ccccc2C1=O (stereo unspecified) |  | inactive
C=CC(=O)N1CCC[C@H](n2c(=O)n(-c3ccc(Oc4ccccc4)cc3)c3c(N)ncnc32)C1 |  | inactive
CCCCCCCCCCCCCCCCOCCCOP(=O)(O)COC(CO)Cn1ccc(N)nc1=O (stereo unspecified) |  | inactive
CN[C@@H](C)C(=O)N[C@H](C(=O)N1CCC[C@H]1c1nc(C(=O)c2ccc(F)cc2)cs1)C1CCCCC1 |  | inactive
COc1ccc(C(=O)N2CCN(C(=O)/C=C/c3ccc(Br)cc3)CC2)cc1 |  | inactive
